Assay outcomes from PubChem BioAssay.
A selection: hits, their analogues and other compounds. The true share with any hit is near 0.84%.
NR2F2 inh – NR2F2 transcriptional activity inhibitors, primary screen, cell-based, luciferase reporter, HEK293T, luminescence. COUP transcription factor 2 (Homo sapiens), P24468. HEK293T NGFI-A luciferase reporter. inhibition, % at 8.6 µM. hit rate 0.7% among 370,000;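 active = inhibition above a per-plate cutoff, mean inhibition of test wells between control levels plus 3 SD, cut at about 38% in these data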;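 note: cells cotransfected with COUP-TFII expression vector driving the NGFI-A reporter; 0% = median of COUP-TF2 test wells and 100% = reporter-only cells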
SRC3 inh – SRC3 coactivator transcriptional activity inhibitors, primary screen, cell-based, luminescence. Nuclear receptor coactivator 3 (Homo sapiens), Q9Y6Q9. HEK293 GAL4-SRC3 luciferase reporter. inhibition, % at 3.6 µM. hit rate 0.17% among 360,000;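 active = inhibition above a per-campaign cutoff, the mean of all compounds plus 3 SD, cut at about 60% in these data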;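 note: 0% = DMSO-treated cells and 100% = gossypol-treated cells at 36 µM; higher means less SRC3-driven luciferase light from the GAL4 reporter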
NCOA1 inh – SRC1 coactivator transcriptional activity inhibitors, primary screen, cell-based, luminescence; Nuclear receptor coactivator 1 (Homo sapiens), Q15788; HEK293 GAL4-SRC1 luciferase reporter; inhibition, % at 3.6 µM; hit rate 0.12% among 360,000;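 active = inhibition above the campaign mean plus 3 SD, with each screening campaign given its own cutoff, cut at about 60% in these data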;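 note: 0% = DMSO treated cells and 100% = gossypol at 36 µM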
NCOA2 inhibitor – inhibition of GAL4-SRC2 driven luciferase reporter, primary screen, SRC2 inhibitor project, cell-based, luminescence; inhibition, % at 9 µM; Nuclear receptor coactivator 2 (Homo sapiens), Q15596; HEK293 GAL4-SRC2 luciferase reporter; hit rate 0.17% among 370,000;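 active = inhibition above the mean inhibition of all tested compounds plus 3 SD, set per campaign, cut at about 52% in these data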;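 note: 0% = DMSO treated cells and 100% = cells given Gossypol at 36 µM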
Target sequence (Q15596 whole entry, looked up, the tested form may be a part): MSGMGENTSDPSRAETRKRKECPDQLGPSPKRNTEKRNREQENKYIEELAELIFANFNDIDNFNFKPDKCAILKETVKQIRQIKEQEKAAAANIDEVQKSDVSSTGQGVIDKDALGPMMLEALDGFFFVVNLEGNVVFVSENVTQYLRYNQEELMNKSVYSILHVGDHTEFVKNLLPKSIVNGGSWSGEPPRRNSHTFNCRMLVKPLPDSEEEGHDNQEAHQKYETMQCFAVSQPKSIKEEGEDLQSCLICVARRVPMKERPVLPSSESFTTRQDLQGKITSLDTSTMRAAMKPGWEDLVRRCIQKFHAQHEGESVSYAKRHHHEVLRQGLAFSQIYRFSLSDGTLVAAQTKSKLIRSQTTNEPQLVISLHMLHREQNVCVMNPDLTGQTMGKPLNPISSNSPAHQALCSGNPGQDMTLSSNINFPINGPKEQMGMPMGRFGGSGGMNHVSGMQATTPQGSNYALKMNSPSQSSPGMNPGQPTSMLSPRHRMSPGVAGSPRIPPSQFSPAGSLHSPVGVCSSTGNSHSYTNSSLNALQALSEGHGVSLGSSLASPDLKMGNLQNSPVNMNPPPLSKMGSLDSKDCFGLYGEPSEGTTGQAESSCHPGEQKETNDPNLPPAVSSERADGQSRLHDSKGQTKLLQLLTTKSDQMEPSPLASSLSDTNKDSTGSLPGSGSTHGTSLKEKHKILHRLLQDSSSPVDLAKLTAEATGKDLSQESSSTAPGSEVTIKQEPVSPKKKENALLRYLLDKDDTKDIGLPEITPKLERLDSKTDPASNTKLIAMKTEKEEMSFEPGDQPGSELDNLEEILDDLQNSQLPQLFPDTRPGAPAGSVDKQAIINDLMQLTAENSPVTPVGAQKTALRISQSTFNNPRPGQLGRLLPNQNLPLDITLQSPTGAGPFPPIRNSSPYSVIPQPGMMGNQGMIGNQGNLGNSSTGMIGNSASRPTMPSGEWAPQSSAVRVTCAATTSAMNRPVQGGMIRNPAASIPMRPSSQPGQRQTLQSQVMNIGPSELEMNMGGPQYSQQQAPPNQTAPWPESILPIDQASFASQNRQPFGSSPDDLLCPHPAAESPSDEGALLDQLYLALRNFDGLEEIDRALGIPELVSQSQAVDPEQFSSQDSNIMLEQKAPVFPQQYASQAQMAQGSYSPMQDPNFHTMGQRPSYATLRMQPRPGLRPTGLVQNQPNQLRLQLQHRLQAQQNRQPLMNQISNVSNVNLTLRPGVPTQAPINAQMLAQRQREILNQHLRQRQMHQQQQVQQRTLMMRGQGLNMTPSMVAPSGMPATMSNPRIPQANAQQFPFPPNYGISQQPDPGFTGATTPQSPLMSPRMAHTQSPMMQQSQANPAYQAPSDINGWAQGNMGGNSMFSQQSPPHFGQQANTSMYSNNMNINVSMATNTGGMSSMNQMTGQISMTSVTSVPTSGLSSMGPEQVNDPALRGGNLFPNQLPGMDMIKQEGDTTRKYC
LRH-1 inv ag – LRH-1 (NR5A2) inverse agonists, primary screen, cell-based, luminescence, HEK293T, StAR-luciferase reporter | AID 602396, 2012 | LRH-1 transfected, 24 h | inhibition, % at 3.6 µM | hit rate 0.13% among 360,000 | Nuclear receptor subfamily 5 group A member 2 (Homo sapiens), O00482;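 active = inhibition above the mean inhibition of all tested compounds plus 3 SD, cut at about 73% in these data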;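 note: 0% = DMSO wells and 100% = reporter-only cells lacking LRH-1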
Numbers without * were called inactive; i = inactive; · = not tested or not shown.

SMILES	NR2F2 inh	SRC3 inh	NCOA1 inh	NCOA2 inhibitor	LRH-1 inv ag
Cc1ccccc1CN1CCCCC(NC(=O)C(C)(C)C)C1=O (centres undefined)	2	·	·	4	·
C[C@H]1COc2cc(F)ccc2S(=O)(=O)N1C	7	·	·	-21	·
Cc1ccc(OCc2nnc(SCC(=O)Nc3ccc4c(c3)OCO4)n2Cc2ccco2)cc1	14	·	·	0	·
Cc1ccc(S(=O)(=O)NC(CC(C)C)C(=O)NCC(c2ccco2)N2CCCCC2)cc1 (centres undefined)	·	72*	65*	·	38
CN(C)c1ncnc2c1nnn2C1OC(CO)C(O)C1O (centres undefined)	-80	69*	64*	31	98*
COc1ccc(N(C(=O)CCl)C(C(=O)NC2CCCCC2)c2cccnc2)cc1 (centres undefined)	10	70*	47	63*	11
Cc1ccccc1N(C)C(=O)Cn1nnc(-c2ccccc2F)n1	6	·	·	7	·
CCOC(=O)c1ccc(N=Cc2cnc(N)nc2N)cc1	1	2	-2	-8	88*
C/C(=N\Nc1ccc2nncn2n1)c1ccccn1	-21	76*	73*	19	17
Nc1nc(N)c2c(ccc3c2ccn3Cc2cccc([N+](=O)[O-])c2)n1	-10	64*	65*	23	55
COc1ccc(NC(=O)c2cc(C3CCCCN3C(=O)Cc3ccc(N(C)C)cc3)on2)c(C)c1 (centres undefined)	14	1	-2	26	-5
COc1ccc(S(=O)(=O)N2CCOCC2)cc1NC(=O)CCNC(=O)c1ccc(Br)cc1	-6	31	44	57*	82*
COC(=O)[C@]12C[C@H](CC(=O)NCCc3ccccc3OC)C(=O)N(Cc3cccc4ccccc34)C1=C[C@H](C(C)C)O[C@@H]2C1CC1	0	·	·	30	·
C(=N\Nc1nncc2ccccc12)/c1cccnc1	4	·	·	-20	·
c1ccc2c(c1)CCN(c1nc3cc4c(cc3s1)OCCO4)C2	61*	32	44	58*	37
Cc1cc(Cl)c(S(=O)(=O)N2CCCCCC2)cc1OCC(=O)NC1CCCCC1	-6	0	8	-16	13
NC(=S)NN=Cc1nccc2c(C(F)(F)F)cccc12	-55	91*	87*	25	93*
Nc1ccc2cc3ccc(N)cc3nc2c1	-64	·	·	i	·
CCN(CC)c1ccc(/C=N/NC(=O)c2c(Cl)cnn2C)c(O)c1	-33	76*	22	13	42
CCCC(=O)NC(c1ccccc1)c1ccc2cccnc2c1O (centres undefined)	9	26	19	34	11
O=S(=O)(c1ccc(NC(=S)NCc2cccnc2)cc1)N1CCCCC1	18	46	67*	48	73*
COc1ccc(C(=O)c2ccc(CC(=O)O)s2)cc1	22	12	-17	52*	13
COc1ccc(-c2cn[nH]c2-c2ccc(OC)cc2O)cc1	16	40	34	52*	11
CCc1ccc(/C=C2\SC(=S)N(CCCC(=O)Nc3ccccn3)C2=O)cc1	31	14	9	57*	-2
COc1ccccc1NC(=S)NN=C(C)c1ccccn1	28	45	65*	5	82*
SMILES	NR2F2 inh	SRC3 inh	NCOA1 inh	NCOA2 inhibitor	LRH-1 inv ag
N#Cc1c(NC(=O)CSc2nc(N)cc(=O)[nH]2)sc2c1CCCCCC2	16	25	12	25	20
O=C1NC(=O)C(c2ccc(F)cc2)N1 (centres undefined)	-9	89*	90*	6	89*
FC(F)(F)Oc1cccc(Cn2ccc3ccc(-c4ccc5ccn(Cc6cccc(OC(F)(F)F)c6)c5c4)cc32)c1	11	·	·	13	·
Cc1ccc(OCCCCn2cnc3ccccc32)cc1	-1	9	-3	-6	12
NC(=S)N1OC[C@@H]2COc3ccc4ccccc4c3[C@@H]21	12	11	18	54*	28
COc1ccc(-n2ncc3c(N4CCCCC4)ncnc32)cc1	·	67*	64*	·	60
CCN(CC)C(=O)c1oc2ccc(S(=O)(=O)N3CCCCCC3)cc2c1C	20	23	3	24	6
O=C(N/N=C/c1cc(Cl)ccc1O)c1ccc(Br)cc1	-14	66*	28	8	8
O=C(Nc1ccc(N2CCCCC2)cc1)c1ccccn1	·	71*	64*	·	60
CCOc1ccc(C(=O)C(CCC(CN(C)C)C(=O)c2ccc(OCC)cc2)CN(C)C)cc1 (centres undefined)	26	41	6	52	88*
CCN(CC)S(=O)(=O)c1ccc(N/N=C/c2ccc(O)cc2O)nc1	-40	68*	46	31	40
O=[N+]([O-])c1cccc(NCCCN2CCC(C(O)(c3ccccc3)c3ccccc3)CC2)c1	-12	·	·	-9	·
FC(F)(F)c1nc(-c2ccncc2)ncc1-c1nnnn1-c1ccccc1	9	7	4	-14	1
Cc1ccc2[nH]c3c(N4CCN(Cc5ccc6c(c5)OCO6)CC4)ncnc3c2c1	1	·	·	7	·
O=C(/C(=C/c1ccc(Cl)cc1)c1nc2ccccc2[nH]1)c1cccs1	·	62*	47	·	-7
O=C(Nc1ccccc1Oc1ccccc1)c1cc([N+](=O)[O-])ccc1Cl	-1	57	38	55*	26
CC(=NNC(=S)N(Cc1ccccn1)Cc1ccccn1)c1cnccn1	8	4	-8	1	-3
COc1cc(/C=N/NC(=O)c2ccncc2)ccc1OC(C)=O	5	5	12	11	-2
CCCCCCCCN1CN2Cc3cc(OC)ccc3C2CS1(=O)=O (centres undefined)	2	·	·	-12	·
O=C1C=CC(=O)N1Cc1ccccc1	61*	-23	0	-9	-11
Cc1cc(C)c(C#N)c(SCc2nnc(-c3ccccc3[N+](=O)[O-])o2)n1	-47	-68	-93	-47	-163
CCN(CC)c1ccc2nc3ccccc3[n+](CC)c2c1	·	68*	63*	·	76*
C=CS(=O)(=O)c1ccc(Oc2ccc(S(=O)(=O)C=C)cc2)cc1	75*	-135	-295	70*	9
COc1ccc2[nH]c3c(c2c1)CC(C)NC3=O (centres undefined)	32	52	66*	36	37
